In PubChem BioAssay (NCATS):
Values joined by “and” are separate entries in the source; they are usually repeats but may differ in a detail not shown here. Identical values can stand only once. Inconclusive results are not listed. Active and inactive are the calls of the source. Calls follow the shape of the dose curve; as a rule, active = well fitted curve in the direction sought with a large enough effect; inconclusive = small, poorly fitted or top-dose-only effect, or another doubt; inactive = no such curve, though single readings can be large; an effect the other way counts as inactive or inconclusive.

Key:
Furin (Homo sapiens) = Furin (Homo sapiens) (UniProt P09958); test: Furin counterscreen qHTS for Zika virus inhibitors (AID 1347149); conditions: furin enzymatic counterscreen, fluorogenic substrate; series mostly up to 114 µM; also: nearly all actives have a fitted effect of over 70% in size; also: potency is read from the fitted curve at half-maximal effect
Summary of the method: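 Counterscreen measures cleavage of 2 microM BOC-RVRR-AMC, below its ~15 microM Km, by 5 nM full-length human furin at pH 7.0 after a 15-min compound preincubation. Inhibition derives from the 15-min fluorescence increase at 37C.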

[1] = system: Zika virus NS2B-NS3 protease (linked construct); test: Confirmatory screen NINDS AMC qHTS for Zika virus inhibitors (AID 1347152); conditions: Purified linked NS2B-NS3, AMC substrate fluorescence; series mostly up to 36.9 µM; also: potency is read from the fitted curve at half-maximal effect; nearly all actives have a fitted effect of over 70% in size
Summary of the method: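 IC50s from 4-parameter Hill fits of percent inhibition, based on AMC fluorescence gain (340/450 nm) over 15 min with 10 microM Bz-Nle-KRR-AMC. Enzyme: 1 nM linked NS2B-NS3 in Tris-HCl pH 8.0; 15-min compound preincubation.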

[2] = Confirmatory screen GU Rhodamine qHTS for Zika virus inhibitors qHTS (AID 1347157); conditions: purified enzyme assay, Rhodamine110 substrate fluorescence, 15 min; series mostly up to 114 µM; also: nearly all actives have a fitted effect of over 70% in size; also: potency is read from the fitted curve at half-maximal effect
Summary of the method: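 Compounds, tested up to 114 microM, were incubated for 15 minutes with 25 nM unlinked NS2B-NS3 protease at pH 8.0. Cleavage of 1.5 microM Rhodamine110 substrate was then followed by fluorescence for 15 minutes.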

[3] = system: Zika virus NS2B-NS3 protease (unlinked complex); test: Primary screen GU Rhodamine qHTS for Zika virus inhibitors: Unlinked NS2B-NS3 protease assay (AID 1347159); conditions: Recombinant ZIKV NS2B-NS3 protease, Rhodamine110 substrate fluorescence; series mostly up to 107 µM; also: nearly all actives have a fitted effect of over 60% in size; also: potency is read from the fitted curve at half-maximal effect
Summary of the method: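 Enzyme 25 nM in Tris-HCl pH 8.0 + 0.01% Tween 20; compounds up to 114 microM, 15 min RT dark; + Rhod110 substrate 1.5 microM; read t0 and 15 min; delta fluorescence → % inhibition → 4-parameter Hill fit.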

[4] = system: Zika virus NS2B-NS3 protease (linked construct); test: Primary screen NINDS Rhodamine qHTS for Zika virus inhibitors (AID 1347160); conditions: purified NS2B-NS3 protease, Rhodamine110 substrate fluorescence; series mostly up to 57.1 µM; also: nearly all actives have a fitted effect of over 55% in size; also: potency is read from the fitted curve at half-maximal effect
Summary of the method: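 Enzyme (25 nM, linked NS2B-NS3) was preincubated 15 min with compound in 10 mM Tris-HCl pH 8.0, 0.01% Tween 20. Rhodamine110 substrate (1.5 microM) was then added and fluorescence read at start and after 15 min.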

[5] = system: Zika virus NS2B-NS3 protease (linked); test: 384 well plate NINDS AMC confirmatory qHTS for Zika virus inhibitors (AID 1347163); conditions: Recombinant NS2B-NS3 protease, Ac-VKTGKR-AMC fluorescence; series mostly up to 100 µM; also: potency is read from the fitted curve at half-maximal effect; nearly all actives have a fitted effect of over 50% in size
Summary of the method: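 Fluorescence at 355/460 nm was read after 25 minutes of cleavage of 30 microM Ac-VKTGKR-AMC at room temperature, in the dark. Before substrate addition, compounds (up to 1 mM final) sat ~15 minutes with 5, 30 or 60 nM linked protease. Signals were normalized to no-enzyme and no-inhibitor wells.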

[6] = system: Zika virus NS2B-NS3 protease (linked construct); test: 384 well plate NINDS Rhodamine confirmatory qHTS for Zika virus inhibitors (AID 1347164); conditions: rhodamine-110 peptide substrate fluorescence; series mostly up to 100 µM;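 also: fluorescence from protease cleavage of Ac-LKRR-rhodamine 110 substrate; nearly all actives have a fitted effect of over 65% in size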; also: potency is read from the fitted curve at half-maximal effect
Summary of the method: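 Fluorescence at 485/538 nm was measured 25 minutes after adding 10 microM Ac-LKRR-Rd substrate, in the dark at room temperature. The protease (5, 30 or 60 nM final) had been preincubated ~15 minutes with compound; aprotinin as control.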

[7] = Vero cells viability qHTS for Zika virus inhibitors (AID 1347167); conditions: cytotoxicity counter-screen (Zika); series mostly up to 45.9 µM
Summary of the method: (§1)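 qHTS titration; 24-48 h compound exposure, 37 degrees C/5% CO2; DMEM, 4% FBS; CellTiter Glo ATP luminescence.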

[8] = HepG2 cells viability qHTS for Zika virus inhibitors (AID 1347168); conditions: Zika counter-screen; series mostly up to 45.9 µM
Summary of the method: as §1

[9] = system: Zika virus NS2B-NS3 protease (unlinked complex); test: Confirmatory screen GU AMC qHTS for Zika virus inhibitors (AID 1347153); conditions: Recombinant NS2B-NS3 protease, AMC substrate fluorescence;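 also: enzyme at 25 nM with substrate at 10 µM below its Km of 18.3 µM; potency is read from the fitted curve at half-maximal effect; nearly all actives have a fitted effect of over 70% in size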
Summary of the method: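 Fluorescence change (ex 340/em 450 nm) over 15 min, ~20% substrate conversion, normalized to no-inhibitor and no-enzyme controls, then Hill-fitted. Unlinked protease at 25 nM; AMC peptide 10 µM.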

[10] = system: Zika virus NS2B-NS3 protease; test: Primary screen GU AMC qHTS for Zika virus inhibitors (AID 1347154); conditions: Zika NS2B-NS3 unlinked protease, AMC fluorogenic substrate; series mostly up to 54.1 µM; also: nearly all actives have a fitted effect of over 70% in size; also: potency is read from the fitted curve at half-maximal effect
Summary of the method: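 Unlinked Zika NS2B hydrophilic domain–NS3 protease complex at 25 nM in 10 mM Tris-HCl pH 8.0, 0.01% Tween 20, with an AMC peptide substrate. Fluorescence change (340/450 nm) over 15 min at room temperature, normalized to controls, fitted to 4-parameter Hill.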

[11] = ZIKV-mCherry secondary qHTS for Zika virus inhibitors (AID 1347158); conditions: Vero cells, ZIKV-mCherry infection imaging, 48-72 h; series mostly up to 49.2 µM; also: top concentration of the series differs between compounds
Summary of the method: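 Percent infection is the share of Hoechst-identified Vero nuclei with mCherry signal above 450 RFU (3 SD over negative controls). Cells were infected with recombinant ZIKV-mCherry at MOI 1 after compound addition and imaged 48–72 h later.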

[12] = system: Zika virus NS2B-NS3 protease (unlinked); test: Optimization of GU AMC qHTS for Zika virus inhibitors: Unlinked NS2B-NS3 protease assay (AID 1347151); conditions: recombinant ZIKV NS2B-NS3 protease, fluorogenic AMC substrate; series mostly up to 52.5 µM; also: nearly all actives have a fitted effect of over 80% in size
Summary of the method: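 Fluorescence gain (340/450 nm) over 15 min at room temperature, ~20% conversion, gave percent inhibition fitted to a 4-parameter Hill equation; enzyme was unlinked NS2B-NS3 (25 nM final), pH 8.0 Tris buffer.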

Furin (Homo sapiens), sequence (P09958 whole entry, looked up): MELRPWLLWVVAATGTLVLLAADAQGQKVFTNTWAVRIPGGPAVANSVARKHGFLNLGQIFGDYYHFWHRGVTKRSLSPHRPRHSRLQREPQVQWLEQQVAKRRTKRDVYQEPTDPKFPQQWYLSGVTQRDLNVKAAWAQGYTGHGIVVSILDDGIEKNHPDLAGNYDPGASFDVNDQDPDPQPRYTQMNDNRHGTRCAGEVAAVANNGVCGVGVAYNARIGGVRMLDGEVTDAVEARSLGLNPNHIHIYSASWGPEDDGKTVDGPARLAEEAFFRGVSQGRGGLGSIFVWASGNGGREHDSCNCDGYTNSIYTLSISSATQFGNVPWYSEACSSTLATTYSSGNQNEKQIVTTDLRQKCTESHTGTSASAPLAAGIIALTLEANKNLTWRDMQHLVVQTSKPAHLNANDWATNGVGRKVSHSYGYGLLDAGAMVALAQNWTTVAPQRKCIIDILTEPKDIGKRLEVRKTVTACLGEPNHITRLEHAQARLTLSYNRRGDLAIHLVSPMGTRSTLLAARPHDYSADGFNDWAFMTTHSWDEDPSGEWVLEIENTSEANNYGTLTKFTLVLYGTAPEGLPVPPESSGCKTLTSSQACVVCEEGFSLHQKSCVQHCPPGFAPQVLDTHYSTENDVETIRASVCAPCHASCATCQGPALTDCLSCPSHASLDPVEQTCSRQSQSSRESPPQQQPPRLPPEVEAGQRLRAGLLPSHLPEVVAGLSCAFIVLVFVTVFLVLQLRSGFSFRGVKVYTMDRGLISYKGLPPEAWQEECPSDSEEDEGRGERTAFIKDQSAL

Compound: COc1ccc(-c2ccccc2)cc1NS(=O)(=O)c1cc(Cl)cc(Cl)c1O
- Potency (Furin (Homo sapiens)): 30.4 µM (active)
- Potency [1]: 7.64 µM (active)
- Potency [2]: 1.21 µM (active)
- Potency [3]: 1.41 µM (active)
- Potency [4]: 1.58 µM (active)
- Potency [5]: 4.47 µM (active)
- Potency [6]: 4.47 µM (active)
- outcome [7]: inactive
- outcome [8]: inactive

Compound: CCCCCc1ccc(/C=C/C(=O)Nc2cc(Cl)ccc2C(=O)O)cc1
- Potency (Furin (Homo sapiens)): 39.3 µM (active)
- Potency [1]: 8.79 µM (active)
- Potency [9]: 9.87 µM (active)
- Potency [2]: 1.75 µM (active)
- Potency [4]: 2 µM (active)
- Potency [6]: 22.4 µM (active)
- outcome [8]: inactive

Compound: CN(C)CCCn1cc(C2=C(c3c[nH]c4ccccc34)C(=O)NC2=O)c2ccccc21
- Potency [10]: inactive
- Potency [3]: inactive
- Potency [4]: inactive

Compound: O=C(O)c1ccc(S(=O)(=O)N(Cc2ccc(OC(F)(F)F)cc2)c2ncc(C(F)(F)F)cc2Cl)cc1
- Potency [1]: 49.4 µM (active)
- Potency [9]: 44.1 µM (active)
- Potency [2]: 3.93 µM (active)
- Potency [3]: 4.47 µM (active)
- Potency [4]: 4.47 µM (active)
- Potency [5]: 2.51 µM (active)
- outcome [7]: inactive
- outcome [8]: inactive

Compound: COc1ccc2cc(-c3cc(-c4cc(Cl)cc(Cl)c4)nn3C(C)c3ccc(C(=O)NCCC(=O)O)cc3)ccc2c1 (configuration not stated)
- Potency [2]: 5.55 µM (active)
- Potency [3]: 2.24 µM (active)
- Potency [4]: inactive

Compound: O=C(Nc1ccc(/C=C/c2ccc(NC(=O)c3cc(S(=O)(=O)O)c4cccnc4c3O)cc2S(=O)(=O)O)c(S(=O)(=O)O)c1)c1cc(S(=O)(=O)O)c2cccnc2c1O
- Potency (Furin (Homo sapiens)): 46.9 µM (active)
- Potency [2]: 2.82 µM (active)
- Potency [11]: inactive
- Potency [5]: 44.7 µM (active)
- Potency [6]: 15.8 µM (active)

Compound: COc1cc2ncc(-c3ccccc3)nc2cc1OC
- Potency [10]: 6.31 µM (active) and 2.38 µM (active)
- Potency [3]: inactive
- Potency [4]: inactive

Compound: COc1cc(C(=O)O)ccc1NC(=O)C1NC(CC(C)(C)C)C(C#N)(c2ccc(Cl)cc2F)C1c1cccc(Cl)c1F (configuration not stated)
- Potency [2]: 4.41 µM (active)
- Potency [3]: 2.51 µM (active)
- Potency [4]: inactive

Compound: CC(C)(C)Sc1c(CC(C)(C)C(=O)O)n(Cc2ccc(Cl)cc2)c2ccc(OCc3ccc4ccccc4n3)cc12
- Potency [1]: 31.2 µM (active)
- Potency [2]: 3.93 µM (active)
- Potency [4]: 4.47 µM (active)
- Potency [5]: 14.1 µM (active)
- Potency [6]: inactive
- outcome [7]: inactive
- outcome [8]: inactive

Compound: C[C@H]1CO[C@@H]2Cn3cc(C(=O)NCc4ccc(F)cc4F)c(=O)c(O)c3C(=O)N12
- Potency [2]: inactive
- Potency [3]: 35.5 µM (active)
- Potency [4]: inactive

Compound: O=S(=O)(c1ccccc1)N(CC(F)(F)F)c1ccc(C(O)(C(F)(F)F)C(F)(F)F)cc1
- Potency [10]: inactive
- Potency [4]: inactive

Compound: O=C(O)c1cc(N(Cc2ccc(C3CCCCC3)cc2)C(=O)c2ccc(Oc3ccccc3)cc2)ccc1O
- Potency (Furin (Homo sapiens)): 15.6 µM (active)
- Potency [1]: 12.4 µM (active)
- Potency [9]: 9.87 µM (active)
- Potency [2]: 1.75 µM (active)
- Potency [3]: 1.26 µM (active)
- Potency [4]: 2.82 µM (active)
- Potency [5]: 1.41 µM (active)
- Potency [6]: inactive
- outcome [7]: inactive
- outcome [8]: inactive

Compound: CC1=C(C(=O)OC2CCCCC2)C(c2ccc([N+](=O)[O-])cc2)C2=C(CC(C)(C)CC2=O)N1 (configuration not stated)
- Potency [2]: inactive
- Potency [3]: inactive
- Potency [4]: 31.6 µM (active)

Compound: O=S(=O)(Nc1cc(Cl)c(Oc2cnc3ccccc3c2)c(Cl)c1)c1ccc(Cl)cc1Cl
- Potency [1]: 13.9 µM (active)
- Potency [2]: 1.75 µM (active)
- Potency [3]: 1.78 µM (active)
- Potency [4]: 3.98 µM (active)
- Potency [6]: 2.51 µM (active)
- outcome [8]: inactive

Compound: CCC(CC)(NC(=O)C(C)C)C(=O)N[C@@H](CCCN=C(N)N)C(=O)NC1(C(=O)NC(c2ccc(F)cc2)c2ccc(F)cc2)CCCC1
- Potency (Furin (Homo sapiens)): inactive
- outcome [12]: inactive
- Potency [4]: inactive
- outcome [7]: inactive
- outcome [8]: inactive
